Results on 6 compounds are retold here after ChEMBL document CHEMBL2218924, “A broad activity screen in support of a chemogenomic map for kinase signalling research and drug discovery” (Biochem J, 2013).

Structures are written as SMILES.

In general, residual activity refers to the signal under treatment as a percentage of the control signal.

For assay [1], the target named is Calcium/calmodulin-dependent protein kinase type 1 (Homo sapiens) (UniProt Q14012). The following applies: at 1 µM.
Assay [2] has the same target. The following applies: at 10 µM.
For assay [3], the target named is Calcium/calmodulin-dependent protein kinase type II subunit beta (Homo sapiens) (UniProt Q13554). The following applies: at 1 µM.
The target is the same in assay [4]. Conditions: at 10 µM.
Assay [5] concerns the target Calcium/calmodulin-dependent protein kinase type II subunit gamma (Homo sapiens) (UniProt Q13555). Conditions: at 1 µM.
The target is the same in assay [6]. The following applies: at 10 µM.
Assay [7] addresses Calcium/calmodulin-dependent protein kinase type II subunit delta (Homo sapiens) (UniProt Q13557). Conditions: at 1 µM.
Assay [8] shares this target. The following applies: at 10 µM.
For assay [9], the target named is Death-associated protein kinase 1 (Homo sapiens) (UniProt P53355). The following applies: at 10 µM.
Assay [10] addresses Death-associated protein kinase 2 (Homo sapiens) (UniProt Q9UIK4). Conditions: at 1 µM.
The target is the same in assay [11]. The following applies: at 10 µM.
The target of assay [12] is T1, Serine/threonine-protein kinase DCLK2 (Homo sapiens) (UniProt Q8N568).
T1 sequence (whole entry): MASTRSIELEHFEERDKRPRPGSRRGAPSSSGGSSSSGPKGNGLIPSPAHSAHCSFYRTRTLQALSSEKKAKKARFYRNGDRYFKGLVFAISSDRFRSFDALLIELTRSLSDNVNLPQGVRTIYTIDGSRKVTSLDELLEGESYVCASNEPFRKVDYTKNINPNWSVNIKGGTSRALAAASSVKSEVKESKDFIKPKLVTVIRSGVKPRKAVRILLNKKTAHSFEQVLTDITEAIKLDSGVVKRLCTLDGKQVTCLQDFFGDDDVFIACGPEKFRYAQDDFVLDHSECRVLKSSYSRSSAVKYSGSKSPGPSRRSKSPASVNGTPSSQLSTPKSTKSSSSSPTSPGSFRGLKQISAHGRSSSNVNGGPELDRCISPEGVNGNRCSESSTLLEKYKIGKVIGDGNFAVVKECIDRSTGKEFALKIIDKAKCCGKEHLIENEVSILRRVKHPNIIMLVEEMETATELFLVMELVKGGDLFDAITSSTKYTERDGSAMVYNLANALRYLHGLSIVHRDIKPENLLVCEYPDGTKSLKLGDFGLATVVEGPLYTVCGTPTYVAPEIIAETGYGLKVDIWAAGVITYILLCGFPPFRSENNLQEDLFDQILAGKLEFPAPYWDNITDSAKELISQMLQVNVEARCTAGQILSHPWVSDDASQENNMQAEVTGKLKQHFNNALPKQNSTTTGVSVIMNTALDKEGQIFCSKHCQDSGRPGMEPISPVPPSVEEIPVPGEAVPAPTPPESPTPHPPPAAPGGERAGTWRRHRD
Conditions: at 1 µM.

For assay [13], the target named is T1, Serine/threonine-protein kinase DCLK2 (Homo sapiens). Conditions: at 10 µM.
Assay [14] has as its target T2, Discoidin domain-containing receptor 2 (Homo sapiens) (UniProt Q16832).
T2 sequence (whole entry): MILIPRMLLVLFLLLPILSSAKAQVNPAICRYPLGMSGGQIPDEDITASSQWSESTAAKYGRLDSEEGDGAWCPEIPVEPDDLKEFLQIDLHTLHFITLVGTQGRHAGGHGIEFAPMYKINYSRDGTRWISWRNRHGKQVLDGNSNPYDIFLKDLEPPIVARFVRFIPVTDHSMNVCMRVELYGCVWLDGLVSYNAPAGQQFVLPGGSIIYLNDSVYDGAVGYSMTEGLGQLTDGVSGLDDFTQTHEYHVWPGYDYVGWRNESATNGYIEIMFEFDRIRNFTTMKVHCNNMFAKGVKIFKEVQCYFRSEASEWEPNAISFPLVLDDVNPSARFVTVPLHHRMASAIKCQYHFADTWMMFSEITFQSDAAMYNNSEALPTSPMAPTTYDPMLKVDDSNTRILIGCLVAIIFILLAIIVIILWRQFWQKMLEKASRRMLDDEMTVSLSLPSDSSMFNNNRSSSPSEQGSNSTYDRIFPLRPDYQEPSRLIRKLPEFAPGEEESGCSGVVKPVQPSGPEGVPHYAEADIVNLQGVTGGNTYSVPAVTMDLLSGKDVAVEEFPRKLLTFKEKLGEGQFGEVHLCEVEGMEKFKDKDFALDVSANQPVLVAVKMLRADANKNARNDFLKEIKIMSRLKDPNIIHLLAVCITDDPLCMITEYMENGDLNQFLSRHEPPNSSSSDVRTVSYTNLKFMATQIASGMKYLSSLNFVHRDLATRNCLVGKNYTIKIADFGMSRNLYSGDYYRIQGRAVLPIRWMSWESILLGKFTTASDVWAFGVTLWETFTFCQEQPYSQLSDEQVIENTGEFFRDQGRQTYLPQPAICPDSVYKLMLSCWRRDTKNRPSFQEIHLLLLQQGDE
Conditions: at 1 µM.

In assay [15] the target is T2, Discoidin domain-containing receptor 2 (Homo sapiens). Conditions: at 10 µM.
Assay [16] deals with T3, Myotonin-protein kinase (Homo sapiens) (UniProt Q09013).
T3 sequence (whole entry): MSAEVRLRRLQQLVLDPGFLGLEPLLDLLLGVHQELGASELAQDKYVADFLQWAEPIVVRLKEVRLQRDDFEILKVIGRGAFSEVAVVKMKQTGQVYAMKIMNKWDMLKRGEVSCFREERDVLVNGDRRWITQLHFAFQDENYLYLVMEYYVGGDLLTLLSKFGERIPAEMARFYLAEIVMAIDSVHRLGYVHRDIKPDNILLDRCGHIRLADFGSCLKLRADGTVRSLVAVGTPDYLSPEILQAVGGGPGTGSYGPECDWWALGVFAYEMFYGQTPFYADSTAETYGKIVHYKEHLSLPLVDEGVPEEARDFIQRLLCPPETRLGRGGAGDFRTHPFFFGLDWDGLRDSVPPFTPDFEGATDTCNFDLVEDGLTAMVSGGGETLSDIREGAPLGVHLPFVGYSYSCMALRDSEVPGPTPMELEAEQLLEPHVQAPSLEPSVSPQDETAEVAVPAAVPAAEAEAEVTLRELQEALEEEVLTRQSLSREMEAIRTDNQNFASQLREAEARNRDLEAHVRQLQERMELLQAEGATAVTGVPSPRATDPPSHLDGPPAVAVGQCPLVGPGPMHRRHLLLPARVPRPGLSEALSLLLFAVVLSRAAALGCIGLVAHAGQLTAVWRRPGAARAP
Conditions: at 1 µM.

The target in assay [17] is T4, Calcium/calmodulin-dependent protein kinase type IV (Homo sapiens) (UniProt Q16566).
T4 sequence (whole entry): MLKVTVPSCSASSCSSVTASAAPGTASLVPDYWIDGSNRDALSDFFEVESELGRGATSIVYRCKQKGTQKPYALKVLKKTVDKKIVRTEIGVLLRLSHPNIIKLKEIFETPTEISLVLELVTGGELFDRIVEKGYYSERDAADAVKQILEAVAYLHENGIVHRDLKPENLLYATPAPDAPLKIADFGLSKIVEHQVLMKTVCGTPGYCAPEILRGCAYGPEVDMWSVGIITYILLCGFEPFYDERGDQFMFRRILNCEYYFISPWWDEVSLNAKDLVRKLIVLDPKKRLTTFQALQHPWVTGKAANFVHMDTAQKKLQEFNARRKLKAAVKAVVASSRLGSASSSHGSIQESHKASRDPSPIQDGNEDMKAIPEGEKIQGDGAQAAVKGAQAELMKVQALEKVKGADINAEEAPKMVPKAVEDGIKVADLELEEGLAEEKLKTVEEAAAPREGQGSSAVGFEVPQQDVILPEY
The following applies: at 1 µM.

Assay [18] deals with T4, Calcium/calmodulin-dependent protein kinase type IV (Homo sapiens). The following applies: at 10 µM.
Assay [19] has as its target T3, Myotonin-protein kinase (Homo sapiens). Conditions: at 10 µM.
The target of assay [20] is T5, Serine/threonine-protein kinase 17A (Homo sapiens) (UniProt Q9UEE5).
T5 sequence (whole entry): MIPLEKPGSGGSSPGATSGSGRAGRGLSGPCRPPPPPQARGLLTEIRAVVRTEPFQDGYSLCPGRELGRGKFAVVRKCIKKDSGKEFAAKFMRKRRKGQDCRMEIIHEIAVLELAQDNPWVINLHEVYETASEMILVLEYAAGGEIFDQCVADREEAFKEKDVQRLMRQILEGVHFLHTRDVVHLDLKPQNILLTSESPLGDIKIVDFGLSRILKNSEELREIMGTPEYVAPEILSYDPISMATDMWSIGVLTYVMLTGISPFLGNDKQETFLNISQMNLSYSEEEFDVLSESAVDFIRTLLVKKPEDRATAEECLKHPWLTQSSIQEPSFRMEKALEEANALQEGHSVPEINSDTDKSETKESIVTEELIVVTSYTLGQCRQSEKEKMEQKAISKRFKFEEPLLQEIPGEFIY
The following applies: at 1 µM.

Death-associated protein kinase 2 (Homo sapiens), sequence (Q9UIK4 whole entry, looked up): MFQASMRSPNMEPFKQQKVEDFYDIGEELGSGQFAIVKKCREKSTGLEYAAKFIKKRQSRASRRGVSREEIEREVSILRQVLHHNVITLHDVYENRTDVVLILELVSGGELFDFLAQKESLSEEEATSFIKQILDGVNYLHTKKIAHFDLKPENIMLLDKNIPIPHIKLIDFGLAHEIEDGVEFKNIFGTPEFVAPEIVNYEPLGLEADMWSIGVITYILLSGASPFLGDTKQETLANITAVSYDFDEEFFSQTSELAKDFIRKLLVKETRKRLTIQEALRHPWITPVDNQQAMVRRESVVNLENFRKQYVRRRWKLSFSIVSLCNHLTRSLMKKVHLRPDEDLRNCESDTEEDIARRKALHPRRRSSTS
Calcium/calmodulin-dependent protein kinase type II subunit delta (Homo sapiens), sequence (Q13557 whole entry): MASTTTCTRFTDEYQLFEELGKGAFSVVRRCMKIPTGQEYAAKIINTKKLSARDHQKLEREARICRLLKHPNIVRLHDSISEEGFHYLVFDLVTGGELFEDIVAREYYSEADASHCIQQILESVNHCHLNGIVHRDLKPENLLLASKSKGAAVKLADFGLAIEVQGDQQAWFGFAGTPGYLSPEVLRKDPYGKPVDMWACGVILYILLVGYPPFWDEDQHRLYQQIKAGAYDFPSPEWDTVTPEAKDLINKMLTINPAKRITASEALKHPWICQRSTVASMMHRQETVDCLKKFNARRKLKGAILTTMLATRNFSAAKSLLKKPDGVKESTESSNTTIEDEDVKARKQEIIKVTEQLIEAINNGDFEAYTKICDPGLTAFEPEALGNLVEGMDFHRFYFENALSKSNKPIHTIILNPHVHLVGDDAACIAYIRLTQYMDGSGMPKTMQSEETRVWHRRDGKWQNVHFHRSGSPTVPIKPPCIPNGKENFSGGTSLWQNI
Calcium/calmodulin-dependent protein kinase type II subunit gamma (Homo sapiens), sequence (Q13555 whole entry): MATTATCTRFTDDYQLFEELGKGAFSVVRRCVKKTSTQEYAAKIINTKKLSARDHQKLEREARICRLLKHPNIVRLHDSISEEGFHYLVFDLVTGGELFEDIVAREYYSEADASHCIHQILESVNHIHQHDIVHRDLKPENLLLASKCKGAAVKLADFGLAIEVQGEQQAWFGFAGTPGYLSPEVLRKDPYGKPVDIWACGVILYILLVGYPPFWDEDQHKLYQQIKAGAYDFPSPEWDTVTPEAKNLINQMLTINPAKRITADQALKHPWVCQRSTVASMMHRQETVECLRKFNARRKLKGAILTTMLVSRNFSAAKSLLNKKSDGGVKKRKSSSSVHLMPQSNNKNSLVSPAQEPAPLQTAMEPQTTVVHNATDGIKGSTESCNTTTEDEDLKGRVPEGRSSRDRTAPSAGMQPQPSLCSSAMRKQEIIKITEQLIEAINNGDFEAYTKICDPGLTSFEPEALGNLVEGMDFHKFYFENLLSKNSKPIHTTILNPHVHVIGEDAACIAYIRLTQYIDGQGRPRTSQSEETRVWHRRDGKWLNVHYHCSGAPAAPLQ
Calcium/calmodulin-dependent protein kinase type II subunit beta (Homo sapiens), sequence (Q13554 whole entry): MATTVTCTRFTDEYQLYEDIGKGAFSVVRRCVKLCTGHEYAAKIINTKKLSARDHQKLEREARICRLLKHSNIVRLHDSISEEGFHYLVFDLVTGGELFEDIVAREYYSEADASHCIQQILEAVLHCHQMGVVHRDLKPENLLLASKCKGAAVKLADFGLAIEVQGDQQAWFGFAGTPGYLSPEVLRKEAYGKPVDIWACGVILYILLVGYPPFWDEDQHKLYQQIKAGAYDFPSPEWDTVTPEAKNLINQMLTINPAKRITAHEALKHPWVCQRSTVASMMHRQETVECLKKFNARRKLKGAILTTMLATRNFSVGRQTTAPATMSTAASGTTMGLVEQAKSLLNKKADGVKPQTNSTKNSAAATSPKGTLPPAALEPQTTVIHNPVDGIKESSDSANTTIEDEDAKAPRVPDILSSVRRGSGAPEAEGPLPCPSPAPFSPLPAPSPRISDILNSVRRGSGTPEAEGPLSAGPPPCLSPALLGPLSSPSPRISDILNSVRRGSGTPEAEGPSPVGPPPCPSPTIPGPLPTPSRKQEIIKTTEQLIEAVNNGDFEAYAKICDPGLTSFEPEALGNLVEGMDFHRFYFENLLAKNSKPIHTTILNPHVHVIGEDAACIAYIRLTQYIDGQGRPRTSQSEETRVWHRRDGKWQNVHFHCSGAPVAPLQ
Death-associated protein kinase 1 (Homo sapiens), sequence (P53355 whole entry, looked up): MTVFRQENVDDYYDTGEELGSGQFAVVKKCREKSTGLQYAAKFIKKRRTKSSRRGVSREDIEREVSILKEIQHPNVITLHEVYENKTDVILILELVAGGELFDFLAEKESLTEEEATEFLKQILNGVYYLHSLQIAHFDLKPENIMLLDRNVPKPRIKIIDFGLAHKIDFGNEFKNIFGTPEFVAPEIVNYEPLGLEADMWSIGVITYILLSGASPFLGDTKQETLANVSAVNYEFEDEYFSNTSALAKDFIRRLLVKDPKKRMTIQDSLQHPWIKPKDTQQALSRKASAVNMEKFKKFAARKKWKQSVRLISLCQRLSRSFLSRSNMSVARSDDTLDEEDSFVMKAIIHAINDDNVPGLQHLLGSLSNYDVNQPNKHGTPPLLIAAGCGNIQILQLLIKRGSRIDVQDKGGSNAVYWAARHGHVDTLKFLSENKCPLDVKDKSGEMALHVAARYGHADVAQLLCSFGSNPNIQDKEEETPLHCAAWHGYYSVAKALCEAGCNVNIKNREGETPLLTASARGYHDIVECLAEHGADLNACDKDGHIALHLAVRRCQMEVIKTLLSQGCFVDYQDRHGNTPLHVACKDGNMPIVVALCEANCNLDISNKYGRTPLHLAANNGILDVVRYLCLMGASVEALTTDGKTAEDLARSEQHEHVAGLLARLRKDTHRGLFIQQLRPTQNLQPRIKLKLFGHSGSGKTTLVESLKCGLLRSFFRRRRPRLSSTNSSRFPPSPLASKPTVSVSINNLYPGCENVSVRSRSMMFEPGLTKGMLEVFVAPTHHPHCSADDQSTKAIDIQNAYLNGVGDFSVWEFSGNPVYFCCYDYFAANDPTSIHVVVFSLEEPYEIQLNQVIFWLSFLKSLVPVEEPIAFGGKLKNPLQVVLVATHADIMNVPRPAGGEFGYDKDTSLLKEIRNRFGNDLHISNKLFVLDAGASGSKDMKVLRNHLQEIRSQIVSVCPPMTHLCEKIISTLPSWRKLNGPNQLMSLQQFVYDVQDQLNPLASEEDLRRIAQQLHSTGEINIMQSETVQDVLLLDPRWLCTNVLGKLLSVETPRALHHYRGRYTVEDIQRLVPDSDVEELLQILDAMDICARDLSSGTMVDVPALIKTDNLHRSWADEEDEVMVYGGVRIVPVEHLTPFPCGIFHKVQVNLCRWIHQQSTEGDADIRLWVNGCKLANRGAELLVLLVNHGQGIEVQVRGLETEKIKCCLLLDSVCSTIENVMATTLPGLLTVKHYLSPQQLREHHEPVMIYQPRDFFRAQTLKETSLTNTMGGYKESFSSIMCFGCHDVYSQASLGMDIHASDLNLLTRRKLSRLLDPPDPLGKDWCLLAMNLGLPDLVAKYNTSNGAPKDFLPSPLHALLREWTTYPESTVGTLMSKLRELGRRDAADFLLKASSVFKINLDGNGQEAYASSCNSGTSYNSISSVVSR
Calcium/calmodulin-dependent protein kinase type 1 (Homo sapiens), sequence (Q14012 whole entry, looked up): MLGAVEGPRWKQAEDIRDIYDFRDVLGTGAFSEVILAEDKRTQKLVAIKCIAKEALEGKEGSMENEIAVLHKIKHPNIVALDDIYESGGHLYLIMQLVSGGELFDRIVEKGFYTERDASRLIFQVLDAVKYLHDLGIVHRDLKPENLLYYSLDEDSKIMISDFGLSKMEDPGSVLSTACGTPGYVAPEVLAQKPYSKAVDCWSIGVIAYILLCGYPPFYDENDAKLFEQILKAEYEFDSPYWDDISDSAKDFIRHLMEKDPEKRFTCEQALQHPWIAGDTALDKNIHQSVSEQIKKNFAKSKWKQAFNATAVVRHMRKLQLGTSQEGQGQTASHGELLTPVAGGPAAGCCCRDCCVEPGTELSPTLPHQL

In the case of `O=C(NC(NC(=S)Nc1ccc(F)c([N+](=O)[O-])c1)C(Cl)(Cl)Cl)C(c1ccccc1)c1ccccc1` (centres undefined), the residual activity in [1] is 99%; in assay [2], 91%; in assay [3], 91%; in assay [4], 72%; in assay [5], 99%; in [6], 89%. Also, the residual activity in assay [7] was determined as 99%; in [8], 82%; in [9], 71%; in assay [10], 95%; in assay [11], 78%; in [12] it was 136%. The residual activity amounted to 86% in assay [13], 102% in assay [14], 90% in assay [15] and 71% in assay [16].
In the case of `Nc1ncnc2c1c(-c1ccc(Oc3ccccc3)cc1)cn2C1CCCC1`, the residual activity in assay [1] turned out to be 95%; in assay [2] it was 29%; in [3], 83%; in [4] it was 57%; in assay [6], 72%; in [7] it was 98%. Besides, the residual activity was found to be 68% in assay [8]; 112% in assay [17]; 85% in assay [18]; 69% in assay [9]; 101% in [10]; 91% in [12]. In addition, the residual activity worked out at 93% in assay [13]; 105% in assay [14]; 53% in assay [15]; 127% in assay [16]; 127% in assay [19]; 110% in assay [20].
Regarding `CCCCc1c(-c2ccc(OC)cc2)[nH]c2nccnc12`, the residual activity turned out to be 109% in assay [1]; 86% in assay [2]; 82% in [3]; 84% in assay [4]; 64% in assay [5]; 26% in [6]. In addition, the residual activity in [7] is 73%; in assay [8] it was 42%; in assay [17], 112%; in assay [10], 101%; in assay [11], 100%; in [12] it was 72%. The residual activity in assay [13] was found to be 106%; in [14], 71%; in assay [15], 59%; in [20] it was 79%.
In the case of `CC(C)c1nn(-c2c(Cl)cccc2Cl)c2nc(Cc3ccc(OCCO)cc3)[nH]c(=O)c12`, the residual activity in assay [1] worked out at 90%; in [2], 91%; in [3] it was 91%; in assay [4], 59%; in assay [5], 95%; in assay [6], 60%. In addition, the residual activity in [7] is 94%; in assay [8], 67%; in assay [18], 82%; in assay [9], 91%; in assay [10] it was 92%; in assay [11] it was 97%. For the same compound, the residual activity in [12] amounted to 73%; in assay [13], 74%; in assay [14] it was 98%; in [15], 94%; in assay [19], 87%; in [20] it was 96%.
As for `O=C1NC(=O)c2c1c1c3ccccc3[nH]c1n1cncc21`, the residual activity came to 61% in [1]; 36% in [2]; 22% in [3]; 14% in [4]; 15% in [5]; 7% in assay [6]. Also, the residual activity in [7] came out at 12%; in assay [8] it was 6%; in assay [17] it was 61%; in assay [18], 62%; in assay [9], 41%; in assay [10], 9%. The residual activity in assay [11] is -1%; in assay [12], 96%; in assay [13], 85%; in assay [14], 85%; in [15], 91%; in [20], 10%.
Regarding `COc1ccc(-c2cnc3c(-c4ccsc4)cnn3c2)cc1`, the residual activity in [1] is 88%; in assay [2] it was 80%; in assay [3], 93%; in assay [4] it was 89%; in assay [5], 71%; in assay [6], 79%. Further, the residual activity in [7] amounted to 80%; in assay [8], 87%; in [12] it was 84%; in assay [13] it was 100%; in assay [16] it was 145%; in [19], 129%. Besides, the residual activity in assay [20] was 95%.
